KB-3-1 cytotox = qHTS assay for MDR1-selective chemotherapeutics: Primary screen using the parental adenocarcinoma cell KB-3-1. KB-3-1 viability, CellTiter-Glo ATP luminescence, 72 h. Potency, µM (top dose mostly 46.1 µM), most hits filed as cytotoxic. hit rate 1.4% among 400,000. AID 1347075, 2019; further: nearly all actives have a fitted effect of over 60% in size
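KB-3-1 cells, DMEM (no phenol red) + 10% FBS; compound by pin transfer, 72 h, 37 °C. Readout: CellTiter-Glo luminescence after 10 min. Data normalized, curve-fitted.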
SW480 rerep = A quantitative high throughput screen for small molecules that induce DNA re-replication in SW480 colon adenocarcinoma cells | SW480 DNA re-replication, Hoechst DNA content imaging, 48 h | Potency, µM (doses to about 46.1 µM), hits mostly activators | hit rate 1.8% among 340,000 | AID 624297, 2012; further: nearly all actives have a fitted effect of over 55% in size
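Image-based read-out: total Hoechst fluorescence of nuclei (405 nm excitation, 500-530 nm emission), with hits raising the fraction of high-intensity nuclei. SW480 colon cells incubated 48 hr with compounds at 37 C.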
KB-V1 cytotox = qHTS assay for MDR1-selective chemotherapeutics: Primary screen using the drug-selected MDR subline cells KB-V1; KB-V1 MDR cells viability, CellTiter-Glo, 72 h; Potency, µM (series often up to 46.1 µM), hits mostly cytotoxic; hit rate 3.4% among 400,000; AID 1347076, 2019; further: nearly all actives have a fitted effect of over 60% in size
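KB-V1 cells (P-gp-expressing MDR subline of KB-3-1) in phenol-red-free DMEM with 10% FBS were exposed to library compounds over a concentration series for 72 h at 37 degrees C. Viability read by CellTiter-Glo luminescence; concentration-effect curves fitted after normalization.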
MCF10A rerep = A quantitative high throughput screen for small molecules that induce DNA re-replication in MCF 10a normal breast cells; MCF 10A DNA re-replication, Hoechst nuclear intensity, 48 h; Potency, µM (doses to about 46.1 µM), most hits filed as activators; hit rate 2.9% among 350,000; further: nearly all actives have a fitted effect of over 50% in size
PINK1 modulator = A Quantitative High throughput Screen to Identify Chemical Modulators of PINK1 Expression; PINK1 immunofluorescence, high-content cytometry, 24 h; Potency, µM (titrated, usually from 76.6 µM), actives largely listed as activators; hit rate 0.2% among 410,000; active means well fitted activation curve with a large enough effect; inconclusive means small, poorly fitted or top-dose-only effect; cell line not stated here; further: nearly all actives have a fitted effect of over 65% in size
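Compound titrations (5 concentrations, 24 h) on a stable cell line; DMSO and CCCP controls. Endpoint: fixed-cell PINK1 immunofluorescence with mitochondrial, cell and nuclear markers, scanned by microplate cytometer.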
A number is an active result; . = inactive; ? = inconclusive; / = no result given; ! = not active in a repeat; [ ] = another dose, or the depositor's remark. Rows were chosen to be rich in hits. Some 6.7% of all compounds tested hit in one or more screens of this group. Unless noted, the call rests on the fitted dose curve; in most records, active means well fitted curve in the direction sought with a large enough effect; inconclusive means small, poorly fitted or top-dose-only effect, or another doubt; inactive means no such curve, though single readings can be large; an effect the other way counts as inactive or inconclusive.

SMILES	KB-3-1 cytotox	SW480 rerep	KB-V1 cytotox	MCF10A rerep	PINK1 modulator
CCCNC(=O)c1ccc(N2CCC3(CC2)CC(c2cccc(Br)c2)=NO3)c(NC(=O)c2ccc(Cl)c([N+](=O)[O-])c2)c1	.	.	.	.	.
CC1(C)c2[nH]c3ccccc3c2C[C@@H]2C(=O)N(Cc3ccccc3Cl)C(=O)N21	.	.	?	?	.
Cc1ccc(N2CCN(CCc3nc4cc(NC(=O)c5ccco5)ccc4n3C)CC2)cc1	.	.	4.1µM	.	?
O=C(NNC(=O)c1cc(Br)ccc1Cl)c1csc(N2CCOCC2)n1	.	.	?	.	.
C/C(=N/N=C(\C)c1ccccc1O)c1ccccc1O	.	.	.	.	32µM
Cc1cc(C)cc(NC(=O)c2ccc(CN3CCc4ccccc4C3)cc2)c1	?	.	?	21µM	.
O=C(O)/C=C/c1cn(-c2ccccc2)nc1-c1cccc([N+](=O)[O-])c1	.	.	.	.	.
COC(=O)/C=C/c1ccsc1NC(C)=O	.	9.2µM	.	.	.
O=[N+]([O-])c1cc(CN2CCCC2)ccc1Sc1ccc(Cl)cc1	?	.	?	10.3µM	?
Cc1[nH]c2ccccc2c1/C=C/C(=O)c1ccccc1	?	18.4µM	?	20.6µM	.
Cn1cccc1C(=O)OCC(=O)Nc1ccc2c(c1)OCCO2	.	.	.	.	.
CCCCC(=O)Nc1ccc(C(=O)N(CC)c2ccccc2C)cc1	.	?	14.6µM	.[9.22 µM]	.
Cn1cc(CN(C(=O)Nc2ccccc2)C2CCCCC2)c2ccccc21	?	/	?	/	.
COc1cc(C2C(C#N)=C(N)Oc3cc(O)ccc32)cc(OC)c1OC (configuration not stated)	2.9µM	.	?	.	/
O=C(CCc1cn(Cc2ccc(F)cc2)c2ccccc12)NCCc1ccc(Cl)cc1	/	/	/	/	.
Oc1ccc(C[C@H]2CNC(=S)N2CC2CCCN2C[C@H](Cc2ccc(O)cc2)N2C[C@H](Cc3ccc(O)cc3)N(CC3CCCCC3)C2=S)cc1 (some centres not stated)	?	?	.	12µM	.
Cc1ccc(CNC(=O)c2cc(=O)c3cc(C)cc(C)c3o2)cc1	.	/	.	/	.
Cc1ccc2c(CC(=O)NCc3ccco3)coc2c1C	7.3µM	?	5.8µM	12µM	.
N#Cc1cc2c(nc1SCC(=O)Nc1nccs1)CCCCC2	.	.	.	3.7µM	.
O=C(CSCc1nc2cccnc2n1C1CCCCC1)NCc1cccc(Br)c1	.	/	.	/	.
COc1ccc(C(=O)/C=C2/c3ccccc3CC(C)(C)N2C)cc1	.	?	.	?	?
COc1ccc(-c2nnc(-c3ccc(F)cc3)o2)cc1	.	.	.	.	.
COc1ccc(C2=CC(c3c(C)nn(-c4ccccc4)c3Cl)n3nnnc3N2)cc1OC (configuration not stated)	16.4µM	?	20.6µM	?	.
Cc1ccc(NC(=O)C(=O)NCCN2CCN(Cc3ccc([N+](=O)[O-])cc3)CC2)cc1	.	?	2.9µM	.	.
c1coc(CN(Cc2ccco2)c2ncnc3c2oc2ccccc23)c1	?	?	16.4µM	?	.
SMILES	KB-3-1 cytotox	SW480 rerep	KB-V1 cytotox	MCF10A rerep	PINK1 modulator
CCOc1ccc2nc(NCCCO)[nH]c2c1	.	.	.	.	.
CCOc1ccc(CCNC(=O)C2CCN(c3ncnc4c3nc3n4CCCCC3)CC2)cc1	/	/	/	/	.
C(=Nc1cccnc1)c1ccnc2ccccc12	.	/	.	/	.
Cc1c(Br)c([N+](=O)[O-])nn1CCCC(=O)Nc1sc2c(c1C(N)=O)CCC(C)C2 (configuration not stated)	?	.	8.2µM	.	.
CSCC[C@H](NC(=O)C1CCN(S(=O)(=O)c2ccc(C)cc2C)CC1)c1nc2ccccc2[nH]1	.	.	23.1µM	.	.
COc1cccc(-c2ccc3ncnc(NCc4ccc5c(c4)OCO5)c3c2)c1	.	.[9.22 µM]	.	16µM	.
CCOc1ccc(CNC(=O)CCS(=O)(=O)c2cc3c4c(c2)CCN4C(=O)CC3)cc1OC	.	/	.	/	.
O=C(NCc1ccccn1)c1ccc(-c2ccccc2)cc1	.	.	.	.	.
Cc1cc(OCC(=O)Nc2sc3c(c2C#N)CC(C)(C)NC3(C)C)c(C(C)C)cc1Cl	.	.	.	18µM	.
COc1ccc2cc(C(C)C(=O)Nc3cccc(S(=O)(=O)N(C)C)c3)ccc2c1 (configuration not stated)	21µM	.	13µM	?	.
Cc1nnn(C23CC4CC(CC(CC(=O)Nc5ccc(C)c(Cl)c5)(C4)C2)C3)n1	.	.	7.31µM	.	.
CC(=O)Nc1ccc(-c2nnc(SCC(=O)c3ccc([N+](=O)[O-])cc3)o2)cc1	.	/	.	/	.
Cc1ccc(Cn2ccsc2=NC(=O)COC(=O)c2ccc(O)cc2O)cc1	.	?	.	.	.
CN(Cc1cccc(Cl)c1Cl)C(=O)c1ccccc1SCC(=O)N1CCCC1	?	.	.	?	.
CCN(CC)S(=O)(=O)c1ccc(N2CC(C(=O)NCc3ccco3)CC2=O)cc1 (configuration not stated)	.	/	.	/	.
CCOC(=O)c1[nH]c2ccc(OC)cc2c1NC(=S)N1CCN(c2cccc(C)c2C)CC1	.	?	.	15µM	.
O=C1NN(c2ccccc2)C(=O)/C1=C/c1ccc(Sc2ccc(Cl)cc2)o1	.	.	.	4.61µM	.
Cc1ccc(NC(=O)NC2CCCc3ccccc32)cc1 (configuration not stated)	?	.	.	.	.
COc1ccc(O)c(/C=N/NC(=S)Nc2cccc(S(=O)(=O)N(C)C)c2)c1	.	?	4.1µM	15µM	.
CCOP(=O)(OCC)c1nc(/C=C/c2ccccc2)oc1NCc1ccccc1	?	21µM	?	?	.
COc1ccc(-n2nnc(-c3nsc(NC(=O)c4cccs4)n3)c2C)cc1OC	.	/	.	/	.
COc1cccc(-c2c(-c3cc(OC)cc(OC)c3)n(C)c3ccc(-c4cnc(OC)nc4)cc23)c1	13µM	.	?	?	.
Cc1cccc(/C=N/NC(=O)c2ccc(NC(=O)c3ccc(F)cc3)cc2)n1	.	.	.	21µM	.
Cc1c(Cl)ccc2c(C(O)CBr)cc(-c3ccccc3)nc12 (configuration not stated)	.	?	.	21µM	.
